Results from PubChem BioAssay AID1159580 (chemical genetic matrix, 2015).
Hit rate of the full screen: of about 5,500 compounds, about 2,000 (36%) were called active. Inconclusive results (about 18%) are left out. Cut-off read from the data, not from the text of the source: active = normalized growth mostly below about 0.91 (no sharp cut-off); inconclusive = no clear call, values can overlap the other calls; inactive = mostly above about 0.92. This is one part of the list.

Assay: chemical genetic growth profiling, strain panel (AID 1159580);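 note: tested at 20 µM; growth read once vehicle control cultures reached saturation at 30 °C; 1 = growth at the plate median or of vehicle wells; lower values mean less growth of the strain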
Details: growth OD
[1] = S. cerevisiae deletion strains, locus YDL101C, strain DUN1, stronger effect = lower value
[2] = S. cerevisiae deletion strains, locus YHR030C, strain SLT2, stronger effect = lower value

Measured: normalized growth

O=C(Oc1cc(Cl)c(Cl)cc1Cl)C1c2ccccc2Oc2ccccc21
inactive: S. cerevisiae deletion strains, locus YAR019C, strain CDC15, stronger effect = lower value 0.953 | S. cerevisiae deletion strains, locus YBL105C, strain PKC1, stronger effect = lower value 0.943 | S. cerevisiae deletion strains, locus YBR135W, strain CKS1, stronger effect = lower value 0.944 | S. cerevisiae deletion strains, locus YBR136W, strain MEC1, stronger effect = lower value 0.937 | S. cerevisiae deletion strains, locus YBR160W, strain CDC28, stronger effect = lower value 0.94 | S. cerevisiae deletion strains, locus YDL017W, strain CDC7, stronger effect = lower value 0.937 | S. cerevisiae deletion strains, locus YDL028C, strain MPS1, stronger effect = lower value 0.943 | [1] 0.945 | S. cerevisiae deletion strains, locus YDL108W, strain KIN28, stronger effect = lower value 0.941 | S. cerevisiae deletion strains, locus YDL132W, strain cdc53, stronger effect = lower value 0.934 | S. cerevisiae deletion strains, locus YDL214C, strain PRR2, stronger effect = lower value 0.95 | S. cerevisiae deletion strains, locus YDR052C, strain DBF4, stronger effect = lower value 0.96 | S. cerevisiae deletion strains, locus YDR054C, strain cdc34, stronger effect = lower value 0.927 | S. cerevisiae deletion strains, locus YDR226W, strain ADK1, stronger effect = lower value 0.963 | S. cerevisiae deletion strains, locus YDR477W, strain SNF1, stronger effect = lower value 0.912 | S. cerevisiae deletion strains, locus YER123W, strain YCK3, stronger effect = lower value 0.961 | S. cerevisiae deletion strains, locus YER133W, strain GLC7, stronger effect = lower value 0.982 | S. cerevisiae deletion strains, locus YFL009W, strain cdc4, stronger effect = lower value 0.933 | S. cerevisiae deletion strains, locus YFL029C, strain CAK1, stronger effect = lower value 0.95 | S. cerevisiae deletion strains, locus YFR003C, strain YPI1, stronger effect = lower value 0.941 | S. cerevisiae deletion strains, locus YFR019W, strain FAB1, stronger effect = lower value 0.996 | S. cerevisiae deletion strains, locus YFR028C, strain CDC14, stronger effect = lower value 0.949 | S. cerevisiae deletion strains, locus YGR040W, strain KSS1, stronger effect = lower value 0.907 | S. cerevisiae deletion strains, locus YGR052W, strain FMP48, stronger effect = lower value 0.924 | S. cerevisiae deletion strains, locus YGR092W, strain DBF2, stronger effect = lower value 0.655 | S. cerevisiae deletion strains, locus YHR079C, strain IRE1, stronger effect = lower value 0.829 | S. cerevisiae deletion strains, locus YHR082C, strain KSP1, stronger effect = lower value 0.976 | S. cerevisiae deletion strains, locus YHR205W, strain SCH9, stronger effect = lower value 0.924 | S. cerevisiae deletion strains, locus YIL147C, strain SLN1, stronger effect = lower value 0.936 | S. cerevisiae deletion strains, locus YJL095W, strain BCK1, stronger effect = lower value 0.862 | S. cerevisiae deletion strains, locus YJL128C, strain PBS2, stronger effect = lower value 0.887 | S. cerevisiae deletion strains, locus YJL157C, strain FAR1, stronger effect = lower value 0.979 | S. cerevisiae deletion strains, locus YJR016C, strain ILV3, stronger effect = lower value 0.945 | S. cerevisiae deletion strains, locus YJR066W, strain TOR1 (second series), stronger effect = lower value 0.865 | S. cerevisiae deletion strains, locus YJR066W, strain TOR1, stronger effect = lower value 0.93 | S. cerevisiae deletion strains, locus YKL048C, strain ELM1, stronger effect = lower value 0.883 | S. cerevisiae deletion strains, locus YKL067W, strain YNK1, stronger effect = lower value 0.951 | S. cerevisiae deletion strains, locus YKL101W, strain HSL1, stronger effect = lower value 0.9 | S. cerevisiae deletion strains, locus YKL193C, strain SDS22, stronger effect = lower value 0.958 | S. cerevisiae deletion strains, locus YKL203C, strain TOR2, stronger effect = lower value 0.958 | S. cerevisiae deletion strains, locus YLR133W, strain CKI1, stronger effect = lower value 0.981 | S. cerevisiae deletion strains, locus YLR403W, strain SFP1, stronger effect = lower value 0.957 | S. cerevisiae deletion strains, locus YML070W, strain DAK1, stronger effect = lower value 0.962 | S. cerevisiae deletion strains, locus YMR001C, strain CDC5, stronger effect = lower value 0.951 | S. cerevisiae deletion strains, locus YMR205C, strain PFK2 (second series), stronger effect = lower value 0.971 | S. cerevisiae deletion strains, locus YMR277W, strain FCP1, stronger effect = lower value 0.96 | S. cerevisiae deletion strains, locus YNL006W, strain LST8, stronger effect = lower value 0.945 | S. cerevisiae deletion strains, locus YNL020C, strain ARK1, stronger effect = lower value 0.986 | S. cerevisiae deletion strains, locus YNL161W, strain CBK1, stronger effect = lower value 0.94 | S. cerevisiae deletion strains, locus YNL183C, strain NPR1, stronger effect = lower value 0.884 | S. cerevisiae deletion strains, locus YNL207W, strain RIO2, stronger effect = lower value 0.925 | S. cerevisiae deletion strains, locus YNL222W, strain SSU72, stronger effect = lower value 0.942 | S. cerevisiae deletion strains, locus YNL307C, strain MCK1 (second series), stronger effect = lower value 0.9 | S. cerevisiae deletion strains, locus YOL078W, strain AVO1, stronger effect = lower value 0.959 | S. cerevisiae deletion strains, locus YOL136C, strain PFK27, stronger effect = lower value 0.976 | S. cerevisiae deletion strains, locus YOR061W, strain CKA2, stronger effect = lower value 0.995 | S. cerevisiae deletion strains, locus YOR119C, strain RIO1, stronger effect = lower value 0.988 | S. cerevisiae deletion strains, locus YOR231W, strain MKK1, stronger effect = lower value 0.856 | S. cerevisiae deletion strains, locus YOR329C, strain SCD5, stronger effect = lower value 0.943 | S. cerevisiae deletion strains, locus YPL031C, strain PHO85, stronger effect = lower value 0.903 | S. cerevisiae deletion strains, locus YPL153C, strain RAD53, stronger effect = lower value 0.904 | S. cerevisiae deletion strains, locus YPL204W, strain HRR25, stronger effect = lower value 0.867 | S. cerevisiae deletion strains, locus YPL209C, strain IPL1, stronger effect = lower value 0.938 | S. cerevisiae deletion strains, locus YPR025C, strain CCL1, stronger effect = lower value 0.939 | S. cerevisiae deletion strains, locus YPR106W, strain ISR1, stronger effect = lower value 0.931 | S. cerevisiae deletion strains, locus YPR111W, strain DBF20, stronger effect = lower value 0.901 | S. cerevisiae deletion strains, strain NNK1, stronger effect = lower value 0.927 | S. cerevisiae deletion strains, strain TSCII, stronger effect = lower value 0.944
active: [2] 0.75 | S. cerevisiae deletion strains, locus YLR113W, strain HOG1, stronger effect = lower value 0.758 | S. cerevisiae deletion strains, locus YPL256C, strain CLN2, stronger effect = lower value 0.821

O=C(O)C1c2ccccc2Oc2ccccc21
inactive: S. cerevisiae deletion strains, locus YAL013W, strain DEP1, stronger effect = lower value 0.999 | S. cerevisiae deletion strains, locus YBR229C, strain ROT2, stronger effect = lower value 0.993 | S. cerevisiae deletion strains, locus YCL061C, strain MRC1, stronger effect = lower value 0.99 | [1] 1 | S. cerevisiae deletion strains, locus YDL134C, strain PPH21, stronger effect = lower value 1 | S. cerevisiae deletion strains, locus YDR150W, strain NUM1, stronger effect = lower value 0.962 | S. cerevisiae deletion strains, locus YEL061C, strain CIN8, stronger effect = lower value 0.996 | S. cerevisiae deletion strains, locus YGR078C, strain PAC10, stronger effect = lower value 0.984 | [2] 0.987 | S. cerevisiae deletion strains, locus YHR087W, strain rtc3, stronger effect = lower value 0.971 | S. cerevisiae deletion strains, locus YJL187C, strain SWE1, stronger effect = lower value 0.992 | S. cerevisiae deletion strains, locus YJR043C, strain POL32, stronger effect = lower value 1 | S. cerevisiae deletion strains, locus YJR075W, strain HOC1, stronger effect = lower value 0.975 | S. cerevisiae deletion strains, locus YLR039C, strain RIC1, stronger effect = lower value 0.984 | S. cerevisiae deletion strains, locus YLR058C, strain SHM2 (second series), stronger effect = lower value 0.998 | S. cerevisiae deletion strains, locus YLR085C, strain ARP6, stronger effect = lower value 0.969 | S. cerevisiae deletion strains, locus YLR262C, strain YPT6, stronger effect = lower value 1 | S. cerevisiae deletion strains, locus YML094W, strain GIM5, stronger effect = lower value 1.03 | S. cerevisiae deletion strains, locus YMR219W, strain ESC1, stronger effect = lower value 0.989 | S. cerevisiae deletion strains, locus YMR263W, strain SAP30, stronger effect = lower value 1.01 | S. cerevisiae deletion strains, locus YNL128W, strain TEP1, stronger effect = lower value 1.01 | S. cerevisiae deletion strains, locus YNL153C, strain GIM3, stronger effect = lower value 0.983 | S. cerevisiae deletion strains, locus YNL298W, strain CLA4 (second series), stronger effect = lower value 0.993 | S. cerevisiae deletion strains, locus YNL322C, strain KRE1, stronger effect = lower value 0.976 | S. cerevisiae deletion strains, locus YNR030W, strain Alg12, stronger effect = lower value 1.01 | S. cerevisiae deletion strains, locus YPL055C, strain LGE1, stronger effect = lower value 0.964 | S. cerevisiae deletion strains, locus YPL241C, strain CIN2, stronger effect = lower value 0.971 | S. cerevisiae deletion strains, locus YPR135W, strain CTF4, stronger effect = lower value 1.03 | S. cerevisiae strains, strain wild type, stronger effect = lower value 1.01
